An excerpt weighted towards active compounds, which were near 3.7% of everything screened.
FEN1 inhibitor: inhibitors of human flap endonuclease 1; P39748; Recombinant FEN1 flap cleavage, fluorescence, 15 min; Potency, µM (doses to about 114 µM), hits mostly inhibitors; 390,000 tested, 0.35% active; also: nearly all actives have a fitted effect of over 65% in size
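Reaction started by adding substrate (50 nM final) to 10 nM enzyme after 15 min room-temperature compound preincubation. Reads at 0 and 15 min, with data normalized and fitted to a four-parameter Hill equation.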
PI5P4Ka inh: inhibitors of human PI5P4K alpha; P48426; PI5P4Kalpha enzyme, ADP-Glo luminescence, 60 min; hits give low values; max response, %; 330,000 tested, 1.2% active; AID 652105; active = max response of -50% or lower; inconclusive = between -30% and -50%; inactive = -30% or higher; also: value at the top dose of about 77 µM
Target sequence (P48426 whole entry, looked up): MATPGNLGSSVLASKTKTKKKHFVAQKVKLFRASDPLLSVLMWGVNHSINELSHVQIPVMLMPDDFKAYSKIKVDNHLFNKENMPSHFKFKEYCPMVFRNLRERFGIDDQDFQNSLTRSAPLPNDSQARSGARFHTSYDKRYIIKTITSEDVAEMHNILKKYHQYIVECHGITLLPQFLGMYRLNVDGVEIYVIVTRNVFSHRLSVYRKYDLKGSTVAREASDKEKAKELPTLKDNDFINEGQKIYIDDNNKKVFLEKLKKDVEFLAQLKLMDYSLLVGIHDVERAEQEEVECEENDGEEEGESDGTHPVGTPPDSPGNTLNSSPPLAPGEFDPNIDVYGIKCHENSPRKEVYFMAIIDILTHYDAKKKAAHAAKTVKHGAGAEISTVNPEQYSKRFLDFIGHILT
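Reactions run in 0.038 M HEPES pH 7.4, 0.28 mM EGTA, 0.1% CHAPS and 5% DMSO, with PI5P4Kalpha, substrate, compound and 5 microM ATP final, one hour at room temperature. Readout is ADP-Glo luminescence.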
VDR inh: vitamin D3 receptor (human) inhibition; VDR-SRC2-3 peptide fluorescence polarization, 2 h; P11473; Potency, µM, actives largely listed as inhibitors; 400,000 tested, 0.93% active
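The screen uses fluorescence polarization to detect compounds that interfere with recruitment of the SRC2-3 coactivator peptide to VDR; plates are read after 2 h at room temperature.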
TCR activator: activates T cell receptor signaling. primary human leukocytes, anti-CD3, IL-2 HTRF, 48 h. Potency, µM (highest dose often 9.22 µM), most hits filed as activators. 330,000 tested, under 10 active. AID 504894
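Primary human leukocytes were stimulated with a-CD3 beads plus compounds for 48 hr without co-stimulation; secreted IL-2 was quantified by HTRF using a-IL-2-K (europium cryptate) and a-IL-2-d2, excited at 320nm with acceptor emission read at 665nm.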
PLK1 PBD block: blocks phosphopeptide binding to human PLK1 polo-box domain | P53350 | Potency, µM, hits mostly inhibitors | Plk1 PBD binding of FITC phosphopeptide, fluorescence polarization | 360,000 tested, 2.8% active | AID 720504; also: series mostly up to about 57 µM; nearly all actives have a fitted effect of over 65% in size
WRN inhibitor: blocks human WRN helicase; 360,000 tested, 0.46% active; AID 651768; WRN helicase unwinding, fluorescent forked duplex, kinetic; Potency, µM (series often up to 114 µM), most hits filed as inhibitors; also: nearly all actives have a fitted effect of over 55% in size
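Primary qHTS, 1536-well format. 20 nM WRN + compound, 15 min RT; start with 100 nM forked fluorophore/quencher duplex, 2 mM ATP (final); kinetic read ex 525/em 598 nm.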
A number is an active result; – = inactive; ? = inconclusive; · = not tested or not shown; [ ] = dose if it differs, or a comment. Unless noted, calls follow the shape of the dose curve; as a rule, active = well fitted curve in the direction sought with a large enough effect; inconclusive = small, poorly fitted or top-dose-only effect, or another doubt; inactive = no such curve, though single readings can be large; an effect the other way counts as inactive or inconclusive.

SMILES	FEN1 inhibitor	PI5P4Ka inh	VDR inh	TCR activator	PLK1 PBD block	WRN inhibitor
Cc1ccc2c(c1)-c1c(ssc1=S)C(C)(C)N2C(=O)c1ccco1	–	·	–	–	2.12µM	–
COC(=O)c1sc(-c2ccccc2)cc1NC(=O)Nc1ccc(F)cc1	89µM	·	–	·	·	·
CCCS(=O)(=O)c1ncc(Cl)c(C(=O)N(Cc2ccccc2)Cc2ccco2)n1	–	·	22µM	·	·	·
COCCNC(=O)C1(C(F)(F)F)C/C(=C\Cc2ccccc2)CCCO1 (configuration not stated)	–	·	–	·	·	·
O=c1cnnc(N/N=C/c2ccccn2)[nH]1	–	–	?	–	21.2µM	–
CCOc1ccc(NS(=O)(=O)c2ccc3c(c2)N(C(C)=O)CCS3)cc1	–	–	–	–	27µM	–
Cc1cccc(C)c1NS(=O)(=O)c1ccc(NS(=O)(=O)c2ccc3c(c2)OCCO3)cc1	–	·	–	·	·	·
Cc1ccc(C2=CSC3=NS(=O)(=O)CCN23)cc1	–	–	–	–	–	–
CCc1cc2cccc(C)c2nc1SCC(=O)N1CCN(C(=O)c2ccco2)CC1	?	–	–	–	–	–
N#C/C(=C\c1ccccc1)C(=O)N1CCN(c2ccccc2F)CC1	–	–	45µM	–	–	–
CCOC(=O)C1=C(C)N(CCCC(=O)O)C(=O)NC1c1ccc2ccccc2c1 (configuration not stated)	–	-74.9	–	–	–	–
O=C(c1cc(-c2ccc(F)cc2)nc2ccccc12)N1CCC1	–	–	–	–	–	–
CCOc1ccccc1C(=O)Nc1cc(-c2nc3cccnc3s2)ccc1C	–	·	–	·	·	·
C=CCn1c(SCC(=O)Nc2cc(C)on2)nnc1-c1ccccc1OC	–	–	–	–	–	–
O=C(O)C(Oc1ccc2cc(-c3ccc(Cl)cc3)c(=O)oc2c1)c1ccccc1 (configuration not stated)	–	–	–	–	42µM	–
CCOC(=O)c1c(-c2ccccc2)oc2ccc(O)c(CN3CCOCC3)c12	–	–	–	–	12µM	–
COc1cc(Cl)c(C)cc1NC(=S)NN	–	–	–	–	27µM	–
CC(=O)Nc1ccc2c(c1)OCCO2	–	–	–	–	–	–
CNC(=O)c1cccc2cccc(Sc3ccccc3C(=O)O)c12	–	–	–	–	–	–
CC(=O)c1cccc(N2C(=NC(=O)COc3ccccc3)SC3CS(=O)(=O)CC32)c1 (configuration not stated)	–	–	?	–	23.8µM	–
COc1ccc(-c2csc(Nc3ccc(S(=O)(=O)Nc4cc(OC)nc(OC)n4)cc3)n2)cc1	?	–	–	–	24µM	–
O=C(CCCCC(=O)Sc1ccccc1)Sc1ccccc1	–	–	79µM	–	?	–
CC(C)OCCCNC(=O)C(=O)Nc1ccc2nc3n(c(=O)c2c1)CCCCC3	–	·	–	·	·	·
CCCCCCCCCCCCCCCCn1cc[n+](Cc2ccccc2)c1C	·	·	–	·	·	·
Cn1c(-c2ccc(N)cc2)nc2ccccc21	–	–	–	–	–	–
SMILES	FEN1 inhibitor	PI5P4Ka inh	VDR inh	TCR activator	PLK1 PBD block	WRN inhibitor
Cc1cccn2c(=O)c(/C=C(\C#N)C(=O)NC3CCS(=O)(=O)C3)c(Oc3ccccc3Cl)nc12 (configuration not stated)	–	–	18µM	–	–	–
CCOC(=O)c1nn(-c2ccc(C)c(C)c2)c(=O)c2c(N)scc12	–	–	–	·	17µM	–
O=C(O)Cn1c(SCCOc2ccccc2F)nc2ccccc21	–	–	–	–	18.9µM	–
CCCCn1c(N)c(-c2nc3ccccc3o2)c2c([N+](=O)[O-])nn(C)c(=O)c21	?	–	–	–	–	?
COc1ccc(-c2cc(-c3cc(OC)ccc3O)[nH]n2)cc1	–	–	?	–	6.7µM	–
CC(=O)Nc1ccc(SCC(=O)c2cc(C)n(C)c2C)cc1	–	–	–	–	?	–
COc1ccc(CN(Cc2ccccc2)C(=O)c2ccno2)cc1COc1ccc(NC(C)=O)cc1	–	·	–	·	·	·
O=C1Nc2ccccc2C1=NN1CCCCCC1	–	–	–	–	–	–
COc1ccc(/C=N/N(Cc2ccccc2)c2ccccc2)cc1O	–	–	?	–	17µM	–
CC(=O)Nc1ccc(Sc2ccccc2C(=O)O)cn1	–	-56	–	–	–	–
CCCC(=O)N1CCN(c2ccc(NC(=O)c3cccs3)cc2)CC1	–	–	–	–	23.8µM	–
Cc1noc(C)c1-c1nccc(N(C)Cc2ccco2)n1	·	·	44.7µM	·	·	·
CC(=O)Oc1ccc(N(C(C)=O)S(=O)(=O)c2ccccc2)c2ccccc12	·	–	·	·	–	–
O=C(C=C1SCCS1)/C=C/c1ccco1	–	-57	–	–	?	?
CCOc1ccc(C(=O)NC(=S)Nc2ccccc2N2CCCCC2)cc1[N+](=O)[O-]	–	–	–	–	–	–
NC(=O)c1cccnc1Oc1cccc(Cl)c1	–	–	?	·	26.7µM	–
CCOc1ccc(/C=C/c2cc[n+](C)c3ccccc23)cc1OCC	–	·	·	·	·	·
N#Cc1ccccc1Cn1c(=O)n(-c2cccc(C(F)(F)F)c2)c(=O)c2sccc21	–	·	–	·	·	·
COc1cc(CNC(=O)CCCC(=O)c2ccccc2)cc(OC)c1OC	–	–	–	–	24µM	–
CCN(CC)S(=O)(=O)c1ccc(Cl)nc1	–	–	–	–	–	–
CC1(C)CC(=O)c2cc3c(nc2C1)CC(C)(C)CC3=O	–	–	–	–	–	–
Nc1cc(C(=O)O)ccc1Sc1ccccc1C(=O)O	–	?	?	–	11µM	–
CCc1c(C)sc(NC(=O)c2cc(C3CC3)on2)c1C#N	–	–	–	–	?	–
O=C(c1ccc2c(c1)OCO2)N1CCN(c2ccccn2)CC1	–	–	?	–	21µM	–
Cc1ccc(-c2ccc(CN3C(C)C(=O)N(Cc4cn(Cc5ccco5)nn4)CCS3(=O)=O)cc2)cc1 (configuration not stated)	·	–	·	·	–	–
CC1=C(C(=O)OCc2ccccc2)C(c2cccc([N+](=O)[O-])c2)NC(=O)N1CCCCCC(=O)O (configuration not stated)	–	–	–	–	–	–
O[C@H]1[C@H]2c3cc4c(cc3CN3CCC(=C[C@@H]1O)[C@H]23)OCO4	·	·	–	·	·	·
Cc1ccc(S(=O)(=O)N(CC(=O)Nc2ccccc2C(=O)O)c2cccc(Cl)c2C)cc1	–	?	–	–	30µM	–[11.6 µM]
Cc1ccc(S(=O)(=O)N(C)C)cc1NC(=O)COC(=O)Cc1ccc(Br)cc1	–	–	?	–	18.9µM	–
